Screening results deposited in PubChem BioAssay by several laboratories.
Mcl1-Bid inh: Mcl-1/Bid binding inhibitors, primary screen, biochemical, TR-FRET, 1536-well; Induced myeloid leukemia cell differentiation protein Mcl-1 (Homo sapiens), Q07820; TR-FRET Mcl-1/Bid-Dy647 peptide binding; inhibition, % at 21.7 µM; 220,000 compounds, 0.97% hits;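 active = compounds that cut the binding signal by more than half at the single screening dose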;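 note: His-tagged Mcl-1 with europium anti-His antibody binding Bid BH3 peptide; 0% = Mcl-1 plus peptide wells and 100% = peptide-only wells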
Mcl1 Noxa PPI: Mcl-1/Noxa binding inhibitors, primary screen, biochemical, TR-FRET, 1536-well; TR-FRET Mcl-1/Noxa peptide binding, 2 h; 220,000 compounds, 1.5% hits; Induced myeloid leukemia cell differentiation protein Mcl-1 (Homo sapiens), Q07820; AID 1022, 2008; inhibition, % at 21.7 µM;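 active = compounds that cut the protein-peptide binding signal by more than 50% relative to plate controls in a single-dose test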;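 note: His-tagged Mcl-1 with rhodamine Noxa BH3 peptide and terbium anti-His antibody; 0% = Mcl-1 plus Noxa peptide wells and 100% = peptide-only wells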
Mcl-1 Bim block: inhibitors of Bim peptide binding to Mcl-1, primary screen, biochemical, bead-based flow cytometry, multiplex | Induced myeloid leukemia cell differentiation protein Mcl-1 (Homo sapiens), Q07820 | Bim peptide-Mcl-1 binding | inhibition, % at 10 µM | 190,000 compounds, 0.1% hits | AID 1009, 2008; in the data active = inhibition above about 40%;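 note: 0% = no compound tracer wells and 100% = peptide blocker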
eIF4E-4G inh: eIF4E–eIF4G protein interaction inhibitors, primary screen, biochemical, uHTS, TR-FRET, eIF4GI fragment; TR-FRET eIF4E-eIF4GI(517-606) binding, 2 h; inhibition, % at 21.7 µM; 220,000 compounds, 0.37% hits; AID 782, 2007;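 active = inhibition above about 30%, limit read from the data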;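 note: 0% = full FRET control wells and 100% = background wells lacking eIF4GI fragment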
Hck-Nef inh: inhibitors of Nef-activated human Hck kinase, primary screen, biochemical, Z-Lyte FRET, 384-well, Hck-YEEI | AID 463187, 2010 | 220,000 compounds, 0.68% hits | Tyrosine-protein kinase HCK (Homo sapiens), P08631 | Recombinant Hck-YEEI plus Nef, Z-Lyte FRET kinase assay | inhibition, % at 20 µM;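 active = Hck-Nef kinase inhibition above about 50%, limit read from the data; inactive = inhibition below that limit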;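 note: 0% = DMSO with Hck plus Nef and 100% = Hck alone without Nef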
14-3-3 Bad PPI: inhibitors of 14-3-3 zeta/Bad binding, primary screen, biochemical, TR-FRET, bovine 14-3-3 zeta; inhibition, % at 21.7 µM; AID 781, 2007; TR-FRET 14-3-3zeta/Dy647-pBad peptide displacement, 1 h; 220,000 compounds, 0.71% hits; 14-3-3 protein zeta/delta (Bos taurus), P63103;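 active = inhibition above about 70%, limit read from the data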;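 note: 0% = full 14-3-3 plus peptide FRET controls and 100% = background without 14-3-3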
The depositor's hits bear a star; . = no result shown; ! = repeats disagree; [ ] = dose if it differs, or a comment. An excerpt weighted towards active compounds, which were near 3.5% of everything screened.

SMILES	Mcl1-Bid inh	Mcl1 Noxa PPI	Mcl-1 Bim block	eIF4E-4G inh	Hck-Nef inh	14-3-3 Bad PPI
O=C(COC(=O)C1(c2cccc(F)c2)CCCC1)NCc1ccc2c(c1)OCO2	-34.9	9.0	-5.0	3.5	5.9	2.6
CCCCn1c(O)c(N=NC(=O)c2ccco2)c2ccccc21	-0.5	8.1	0.0	-6.2	4.2	-6.3
CCOC(=O)c1c(CSC(=N)N)n(-c2ccc(Br)cc2)c2cc(Br)c(OC(C)=O)cc12	0.0	65.5*	7.0	37.1*[fluorescence artefact?]	0.4	95.7*[fluorescence artefact?]
Oc1ccc(-c2csc(-c3ccccc3)n2)cc1O	-49.8	61.8*	0.0	6.5	-0.6	4.2
Cc1ccccc1NC(=S)NCc1ccc(Cl)cc1	-36.8	9.4	1.0	2.3	1.8	-30.3
CCNc1nc(NC(C)CC)nc(ON=C(C)C)n1 (stereo unspecified)	-7.5	-70.4	2.0	5.4	13.0	-11.8
O=C(CSc1nnc2c(n1)[nH]c1ccccc12)NCc1ccco1	-26.6	73.3*	-6.0	4.2	31.5	-4.7
COc1ccc(CNC(=S)Nc2ccc(F)c(Cl)c2)cc1	-117.0	12.7	-3.0	1.0	-2.3	-4.8
CC(C)n1cnc2c(N(C)c3ccccc3)nc(N(CCN(C)C)Cc3ccccc3)nc21	-78.1	2.8	.	-1.0	32.0	-1.6
COc1ccc(-c2nn(-c3ccccc3)cc2C(=O)NC(=S)Nc2cc(Cl)ccc2Cl)cc1	-75.7	2.7	.	-2.0	1.5	3.6
COC(=O)Cn1cnc2ccccc2c1=O	-7.7	14.6	0.0	3.8	3.3	-10.0
O=C1c2ccccc2-c2onc3ccc(N4CCCC4)c1c23	-30.0	-6.7	33.0	34.1*	33.9	25.0
O=C(COC(=O)c1ccc2ccccc2c1)NCCCc1ccccc1	81.0*	4.8	-2.0	0.6	1.1	-0.3
O=C(N/N=C/C=C/c1ccc([N+](=O)[O-])cc1)c1cccs1	76.1*	62.5*	3.0	-16.4	1.2	46.5
COC(=O)c1sccc1NC(=O)CNC(=O)c1ccccc1	-2.8	3.9	-1.0	0.7	19.5	-1.7
CCc1n[nH]c(=S)n1/N=C/c1cc(OC)cc([N+](=O)[O-])c1O	-125.7	78.2*	1.0	4.5	16.9	32.5
NS(=O)(=O)c1cccc(NC(=O)CCSc2ccc(Cl)cc2)c1	-4.8	15.7	-4.0	24.5	7.5	-8.4
COc1ccc(C)cc1NC(=O)C(=O)NCc1ccncc1	-8.0	.	-4.0	-7.0	1.5	-5.6
FC(F)(F)c1nc(-c2cccs2)ncc1-c1nnnn1-c1ccc(Cl)cc1	64.8*	2.8	0.0	6.6	7.1	1.9
Cc1ccc(C(=O)Nc2nc(-c3cc(Cl)sc3Cl)cs2)cc1	-5.1	53.4*	5.0	-20.1	5.5	11.6
Cc1ccc(OCCN2CCN(CC(O)Cn3c4ccccc4c4ccccc43)CC2)cc1 (stereo unspecified)	65.7*	-7.0	-1.0	2.8	-0.6	40.5
O=C(NC(Cc1ccccc1)C(=O)O)/C(=C/c1ccco1)NC(=O)c1cccc(Br)c1 (stereo unspecified)	-68.3	10.9	2.0	2.5	2.2	-6.4
Cc1ccc(Cn2c(S(=O)(=O)O)nc3ccccc32)cc1	3.3	16.4	-2.0	-4.0	-5.1	80.6*
Cc1cccc(C(=O)NC(=S)NNC(=O)c2ccc(Cl)cc2)c1	-90.9	88.0*	1.0	12.0	-0.4	-3.4
CC(=O)N(Cc1nc2sc(C)c(C)c2c(=O)[nH]1)C1CCCC1	-31.4	1.4	0.0	2.1	14.1	22.6
C=CCn1c(O)c(N=NC(=O)CNC(=O)/C=C/c2ccc(OC)cc2)c2ccccc21	96.5*	7.3	.	-2.7	11.5	0.8
Fc1cccc(NCc2cn3ccccc3n2)c1	-17.5	27.1	0.0	2.5	1.3	8.9
Cc1sc(NC(=O)c2ccc(OCC(C)C)cc2)c(C(N)=O)c1-c1ccc(Cl)cc1Cl	-21.5	-8.9	0.0	3.1	-1.0	-16.4
